Hits are enriched below; roughly 21% of the tested compounds scored in any of these assays.
Pf growth 96h: inhibits malaria parasite growth, 96 h; P. falciparum luciferase reporter growth, 96 h; Potency, µM (highest dose often 28.7 µM), without a hit: at the top dose activity change, negative = inhibition, hits mostly inhibitors; 6.9% of 320,000 active; also: potency is read from the fitted curve at half-maximal effect; % is scaled to controls: 0 for no effect and ±100 for the full control effect
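Delayed-death screen, second-generation endpoint: infected erythrocytes, 2% hematocrit, 0.05% parasitemia final; 96 hours at 37 C, 5% CO2; luciferase detection reagent; luminescence decrease equals reduced growth.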
Cycloheximide cs: counter-screen hit for Shiga toxin inhibitors, cycloheximide; 12% of 300,000 active; cell reporter, cycloheximide protein synthesis inhibition counterscreen; AID 2314; max response, %; in the data active = max response mostly above about 13%, no sharp cut-off; inactive = mostly below about 14%; also: read at 38.3 µM for the half of the compounds with a filed dose; 0% is about no effect
Sm TGR block: S. mansoni TGR enzyme inhibition | Q962Y6 | purified TGR, DTNB reduction, TNB absorbance 405 nm | Potency, µM (top dose mostly 114 µM), inactives show at the highest dose activity change, negative = inhibition, most hits filed as inhibitors | 3% of 360,000 active; also: potency is read from the fitted curve at half-maximal effect; % is scaled to controls: 0 for no effect and ±100 for the full control effect; nearly all actives have a fitted effect of over 60% in size
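TGR 20 nM + NADPH 100 uM (dispensed conc.), cpd preinc 15 min RT; start with NADPH (500 uM addition) then DTNB (15 mM addition). Kinetic TNB absorbance, 405 nm filter. Four-parameter Hill fit across titration.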
NS1 inh: blocks influenza NS1 protein function. Potency, µM (top dose mostly 46.1 µM), without a hit: at the top dose activity, positive = more growth. 0.4% of 270,000 active. AID 2326; calls by dose curve; also: potency is read from the fitted curve at half-maximal effect; actives are rising curves; nearly all actives have a fitted effect of over 50% in size
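A cell-based growth assay was used: compounds that relieve NS1-induced slow growth of budding yeast raise OD600. Assay medium was yeast nitrogen base with ammonium sulphate and -URA supplement, pH 6.0, with 2% galactose.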
Pf growth 48h: inhibits P. falciparum growth in the first generation, 48 h; Potency, µM (highest dose often 28.7 µM), inactives show at the highest dose activity change, negative = inhibition, hits mostly inhibitors; 5.9% of 310,000 active; AID 504832; P. falciparum luciferase growth in erythrocytes, 48 h; also: potency is read from the fitted curve at half-maximal effect; % is scaled to controls: 0 for no effect and ±100 for the full control effect
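Erythrocytes infected with P. falciparum carrying an integrated firefly luciferase reporter (2% hematocrit, 0.1% parasitemia final) were exposed to compounds in RPMI 1640 with 0.5% Albumax at 37 C, 5% CO2. Growth inhibition was scored as reduced luminescence.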
Shiga inhibitor: inhibitors of Shiga toxin in Vero cells | Vero cells, Shiga toxin protein synthesis inhibition reporter | inhibition, % at 38.7 µM | 9.2% of 290,000 active | AID 2315; in the data active = inhibition mostly above about 28%, no sharp cut-off; inactive = mostly below about 43%; also: 0% is about no effect
Active calls of the source: *; i = inactive; u = inconclusive; x = no result shown; [ ] = another dose, or the depositor's remark. Unless noted, calls follow the shape of the dose curve; as a rule, active = well fitted curve in the direction sought with a large enough effect; inconclusive = small, poorly fitted or top-dose-only effect, or another doubt; inactive = no such curve, though single readings can be large; an effect the other way counts as inactive or inconclusive.

SMILES	Pf growth 96h	Cycloheximide cs	Sm TGR block	NS1 inh	Pf growth 48h	Shiga inhibitor
COc1ccccc1NC(=O)c1ccc(-n2cccn2)nc1	u	-1	10%	-30%	u	-8
COc1cccc(NC(=O)Cn2c(=O)n(Cc3ccc4c(c3)OCO4)c(=O)c3oc4ccccc4c32)c1	x	x	3%	x	x	x
COc1ccc(CCNC(=O)c2noc3c2CCCC3)cc1OC	u	9.1*	-1%	-2%	-21%	2
CCOC(=O)c1ccc(Oc2nc(OC)cc(OC)n2)cc1	89%	8	10%	x	11%	16
CCC(C)OC(=O)n1ccc(C(=O)Nc2nccs2)n1 (configuration not stated)	-2%	32*	-3%	-11%	49%	68*
O=C(c1cc(-c2ccco2)on1)N1CCc2ccccc2C1	x	9	13µM*	-6%	16%	36
Cc1ccc(NC(=O)COC(=O)CCC(=O)c2cccs2)c(Br)c1	23%	x	-13%	x	3%	x
Cc1ccc(CNC(=O)CCCCn2c(=O)[nH]c3ccsc3c2=O)cc1	10µM*	0	2%	x	-4%	-10
Cc1ccccc1OCC(O)CN (configuration not stated)	x	6	8%	0%	16%	8
O=C(NNC(=O)c1ccccc1[N+](=O)[O-])c1ccccc1[N+](=O)[O-]	7.4µM*	1	0%	1%	10%	-10
Nc1nc(NCCCN2CCOCC2)nc(Nc2cccc(Cl)c2)c1[N+](=O)[O-]	u	-3	7%	1%	5.9µM*	21
O=C(CNC(=O)c1ccco1)Nc1ccc2c(c1)OCCO2	213%	x	-16%	x	126%	x
Cc1ccc(NC(=O)CCC(=O)c2cccs2)c(Br)c1	51%	36*	-17%	-1%	89%	115*
O=C(Nc1ccccn1)c1cc2cc([N+](=O)[O-])ccc2s1	252%	40*	-14%	x	98%	79*
CC1CCN(S(=O)(=O)N2CCC(C(=O)NCCc3ccccc3)CC2)CC1	14%	-7	4%	0%	-16%	4
Cc1ccc(C(CC(=O)N2CCCC2)c2ccccc2)c(O)c1 (configuration not stated)	u	5	-12%	7%	-24%	-3
Cn1c(=O)c2c(nc(N3CCCCC3)n2CCSc2nc3ccccc3s2)n(C)c1=O	5%	-2	9%	-46%	1%	-10
CCCCn1nc2cc(C(=O)NCC34CC5CC(CC(C5)C3)C4)ccc2c1OC	15µM*	16	16%	1%	u	-24
COC(=O)c1ccc(Cl)cc1NC(=O)NC(C)c1c(-n2cccc2)sc(C)c1C (configuration not stated)	x	x	-8%	x	x	x
O=S(=O)(Nc1cc(F)ccc1F)c1ccc2[nH]c3c(c2c1)CCCCC3	x	x	19%	x	x	x
COC(=O)c1ccc(NC(=O)Nc2ccc3c(c2)nc(C)n3C)cc1	19%	15*	-1%	-1%	u	68*
Cc1cc(C)c2c(N)c(C(=O)NN3CC(=O)N(c4ccccc4F)CC3=O)sc2n1	2%[5.75 µM]	-3	0%	1%	18%	17
CCOCCc1nn2c(=O)cc(COC(=O)COc3ccccc3Cl)nc2s1	x	x	-5%	x	x	x
CCOc1ccc(S(=O)(=O)NCCc2sc3nc(-c4ccc(F)cc4)nn3c2C)cc1	x	x	5%	x	x	x
COc1ccc(-c2cc(C(F)(F)F)n3nc(C(=O)N4CCCCC4)cc3n2)cc1	35%	-2	9%	-45%	u	9
SMILES	Pf growth 96h	Cycloheximide cs	Sm TGR block	NS1 inh	Pf growth 48h	Shiga inhibitor
Cc1cc(NC(=O)c2ccc([N+](=O)[O-])cc2Cl)no1	29%	43*	9%	3%	101%	70*
COC(=O)CN1C(=S)N(c2ccc(F)cc2)C(=O)C1CC(=O)Nc1ccc(F)cc1 (configuration not stated)	u	-2	-1%	1%	10µM*	11
Cc1nc(Cl)nc(N(C)c2ccccc2)c1[N+](=O)[O-]	44%	-1	4.5µM*	-30%	28%	-6
Clc1cc(Cl)cc(CN2CCSCC2)c1	u	2	3%	5%	u	-4
Cc1ccc(CC(=O)Nc2cccc([N+](=O)[O-])c2)cc1	68%	-2	8%	0%	37%	32
CCOC(=O)c1c(CSc2ccsc2)n(C)c2cc(Br)c(O)c(CN(C)C)c12	u	-3	-5%	17%	u	0
COc1ccccc1[C@@H]1C(c2ccc(F)cc2)=NN(c2ccc(Br)cc2)[C@H]1C(=O)N1CCOC1=O	x	-2	x	x	x	i
CCOC(=O)[C@@H]1[C@H]2COc3ccc(Br)cc3[C@H]2N2C(=O)N(c3ccc(F)cc3)C(=O)[C@@]12C	u	-2	7%	5%	5.9µM*	-4
O=C(NCc1cccnc1)C(=O)Nc1ccc2c(c1)OCO2	u	18*	-2%	x	55%	28
Cc1cccc(-n2nc3c(c2NC(=O)c2ccco2)CSC3)c1C	40%	7	45µM*	u	u	-8
CCc1ccc(CN(C)C(=O)CC2C(=O)NCCN2Cc2ccoc2)cc1 (configuration not stated)	u	2	18µM*	1%	0%	4
C=C(C)CNC(=O)CCc1nnc(Cc2cccc(C(F)(F)F)c2)o1	-1%	44*	4%[57.1 µM]	-7%	17%	123*
CCOCCCNC(=O)C(NC(=O)c1ccc(NC(C)=O)cc1)c1ccc(C)cc1 (configuration not stated)	41%	5	-1%	-2%	-3%	-10
COCCOC(=O)C1=C(C)NC(=O)NC1c1cn(-c2ccccc2)nc1-c1ccccc1 (configuration not stated)	x	x	0%	x	x	x
Cc1ccsc1/C=N/NC(=O)C1CC(=O)N(c2ccccc2)C1 (configuration not stated)	39%	5	-12%	-4%	14%	-9
CC1(c2ccccc2)NC(=O)N(CC(=O)Nc2nc(-c3ccccn3)cs2)C1=O (configuration not stated)	u	x	0%	x	-80%	x
N/C(=N\OC(=O)c1ccccc1[N+](=O)[O-])c1ccccn1	173%	12	1%	x	0%	26
COc1ccc(C2c3c(oc4ccccc4c3=O)C(=O)N2c2nc(C)c(C)s2)cc1 (configuration not stated)	x	x	1%	x	x	x
Cc1cccc(OCC(=O)Nc2ccccc2C(F)(F)F)c1	31%	14	0%	1%	41%	81*
O=C(Nc1ncc(Cl)cn1)c1cccs1	64%	45*	0%	-14%	x	59*
COc1ccc2nc(N(Cc3cccnc3)C(=O)c3ccco3)sc2c1	x	x	5%	x	x	x
N#Cc1nc(-c2cccc3ccccc23)oc1N1CCCCC1	11%	22*	0%	3%	43%	44
COCCn1c(=O)[nH]c2cc(C(=O)Nc3cc(OC)c(OC)c(OC)c3)ccc2c1=O	5.2µM*	-11	1%	0%	u	15
Cc1ccccc1C(=O)N1CCC(c2nc3ccccc3s2)CC1	x	x	6%	x	x	x
